Reference: PubChem BioAssay (EPA / NIEHS)
Active and inactive are the calls of the source. How the source made its calls: active means hit-call score of the fitted dose curve at least 0.9, where 1 is the maximum; inactive means score below 0.9.

Assays:
[1] = read-out: Plasminogen activator inhibitor-1 (PAI1), SERPINE1 (gene 5054); assay: BSK_hDFCGF_PAI1: BioMAP Diversity Plus: hDFCGF Assay for Plasminogen activator inhibitor-1 (PAI1) Biomarker Activity (AID 2283066); conditions: primary human foreskin fibroblasts; actives raise or lower the signal
Procedure, shortened: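 Human foreskin fibroblasts in the hDFCGF system were dosed with compound for 24 h; PAI-1 was quantified by ELISA. Bidirectional curve fitting used DMSO as negative control and baseline.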

[2] = read-out: Intercellular Adhesion Molecule 1 (ICAM1), ICAM1 (gene 3383); assay: BSK_KF3CT_ICAM1: BioMAP Diversity Plus: KF3CT Assay for Intercellular Adhesion Molecule 1 (ICAM1) Biomarker Activity (AID 2283067); conditions: primary human keratinocytes with fibroblasts; actives raise or lower the signal
Procedure, shortened: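 Cell-surface ICAM-1 was measured by ELISA 24 h after dosing primary human skin keratinocytes co-cultured with fibroblasts. Parallel SRB staining tracked overt cytotoxicity. Gain or loss of signal was fitted relative to DMSO.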

[3] = read-out: Interferon-gamma inducible Protein 10 (IP10), CXCL10 (gene 3627); assay: BSK_KF3CT_IP10: BioMAP Diversity Plus: KF3CT Assay for Interferon-gamma inducible Protein 10 (IP10) Biomarker Activity (AID 2283068); conditions: primary human keratinocytes with fibroblasts; actives raise or lower the signal
Procedure, shortened: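 KF3CT co-culture (keratinocytes + foreskin fibroblasts), 24 h compound, IP-10 by ELISA; bidirectional fit vs DMSO baseline.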

[4] = BSK_KF3CT_SRB: Viability Assessment in the BioMAP Diversity Plus: KF3CT Assay (AID 2283069); conditions: primary human keratinocytes with fibroblasts;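 further: total protein by sulforhodamine B staining as a cytotoxicity measure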
Procedure, shortened: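 Human keratinocyte and foreskin fibroblast co-culture exposed to chemical for 24 h. Total protein measured in parallel cultures by 0.1% sulforhodamine B staining after 10% TCA fixation, read at 560 nm; bidirectional fit relative to DMSO.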

[5] = read-out: Interleukin-1 alpha (IL1a), IL1A (gene 3552); assay: BSK_KF3CT_IL1a: BioMAP Diversity Plus: KF3CT Assay for Interleukin-1 alpha (IL1a) Biomarker Activity (AID 2283070); conditions: primary human keratinocytes with fibroblasts; actives raise or lower the signal
Procedure, shortened: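 Primary human keratinocyte plus foreskin fibroblast co-culture, dosed and measured at 24 h in 96-well plates. IL-1a level quantified by ELISA; bidirectional fit relative to DMSO.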

[6] = read-out: TIMP metallopeptidase inhibitor 2 (TIMP2), TIMP2 (gene 7077); assay: BSK_KF3CT_TIMP2: BioMAP Diversity Plus: KF3CT Assay for TIMP metallopeptidase inhibitor 2 (TIMP2) Biomarker Activity (AID 2283071); conditions: primary human keratinocytes with fibroblasts; actives raise or lower the signal
Procedure, shortened: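 Human primary keratinocyte/foreskin fibroblast co-culture dosed with chemical and sampled at 24 h. TIMP-2 levels quantified by ELISA; bidirectional fitting against DMSO negative control as baseline.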

[7] = read-out: Transforming growth factor beta 1 (TGFb1), TGFB1 (gene 7040); assay: BSK_KF3CT_TGFb1: BioMAP Diversity Plus: KF3CT Assay for Transforming growth factor beta 1 (TGFb1) Biomarker Activity (AID 2283072); conditions: primary human keratinocytes with fibroblasts; actives raise or lower the signal
Procedure, shortened: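 Human keratinocyte plus foreskin fibroblast primary co-culture, dosed with chemical for 24 h. TGF-b1 quantified by ELISA. Activity fitted bidirectionally against DMSO negative control as baseline.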

[8] = read-out: Matrix Metallopeptidase 9 (MMP9), MMP9 (gene 4318); assay: BSK_KF3CT_MMP9: BioMAP Diversity Plus: KF3CT Assay for Matrix Metallopeptidase 9 (MMP9) Biomarker Activity (AID 2283074); conditions: primary human keratinocytes with fibroblasts; actives raise or lower the signal
Procedure, shortened: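 Human keratinocyte and foreskin fibroblast co-culture exposed to chemicals for 24 h; MMP9 biomarker measured by ELISA, bidirectional fitting relative to DMSO; cytotoxicity tracked by SRB total protein staining in parallel cultures.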

[9] = read-out: urokinase plasminogen activator (uPA), PLAU (gene 5328); assay: BSK_KF3CT_uPA: BioMAP Diversity Plus: KF3CT Assay for urokinase plasminogen activator (uPA) Biomarker Activity (AID 2283075); conditions: primary human keratinocytes with fibroblasts; actives raise or lower the signal
Procedure, shortened: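 Primary human keratinocyte/foreskin fibroblast co-culture exposed to chemical; uPA measured by ELISA at 24 h. Bidirectional fit versus DMSO, with parallel SRB total-protein staining for cytotoxicity.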

[10] = read-out: CD40, CD40 (gene 958); assay: BSK_LPS_CD40: BioMAP Diversity Plus: LPS Assay for CD40 Biomarker Activity (AID 2283076); conditions: primary human HUVEC with PBMC; actives raise or lower the signal
Procedure, shortened: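 In the LPS system of human endothelial cells with peripheral blood mononuclear cells, CD40 levels were read by ELISA 24 h post-treatment. Signal changes in either direction were fitted against the DMSO baseline, with parallel SRB protein staining.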

[11] = read-out: E-selectin (Homo sapiens) (UniProt P16581); assay: BSK_LPS_Eselectin: BioMAP Diversity Plus: LPS Assay for Eselectin Biomarker Activity (AID 2283077); conditions: primary human HUVEC with PBMC; actives raise or lower the signal
Procedure, shortened: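 E-selectin ELISA on LPS-stimulated endothelial cell/PBMC co-cultures, read 24 h post-treatment; gains and losses fitted against DMSO. Parallel SRB staining (0.1% SRB after 10% TCA fixation, 560 nm) flags overt cytotoxicity.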

[12] = read-out: Interleukin-8 (IL8), CXCL8 (gene 3576); assay: BSK_LPS_IL8: BioMAP Diversity Plus: LPS Assay for Interleukin-8 (IL8) Biomarker Activity (AID 2283078); conditions: primary human HUVEC with PBMC; actives raise or lower the signal
Procedure, shortened: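 ELISA read-out of IL-8 after 24 h chemical treatment of LPS-activated endothelial/PBMC human primary co-cultures. Changes either up or down relative to DMSO; overt cytotoxicity checked by sulforhodamine B staining in parallel wells.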

[13] = BSK_LPS_SRB: Viability Assessment in the BioMAP Diversity Plus: LPS Assay (AID 2283079); conditions: primary human HUVEC with PBMC;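 further: total protein by sulforhodamine B absorbance as a cytotoxicity measure; measured one day after compound addition; fitted in both directions against DMSO so loss or gain of signal counts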
Procedure, shortened: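 SRB viability endpoint: cells fixed with 10% TCA, stained with 0.1% SRB, read at 560 nm, 24 h post-dose. HUVEC/PBMC co-culture; signal change in either direction scored relative to DMSO.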

[14] = read-out: Interleukin-1 alpha (IL1a), IL1A (gene 3552); assay: BSK_LPS_IL1a: BioMAP Diversity Plus: LPS Assay for Interleukin-1 alpha (IL1a) Biomarker Activity (AID 2283080); conditions: primary human HUVEC with PBMC; actives raise or lower the signal
Procedure, shortened: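 Readout is IL-1a level by ELISA, 24 h post-dose, fitted as gain or loss relative to DMSO. System: LPS-activated human primary co-culture of vascular endothelium and peripheral blood mononuclear cells, with parallel SRB total-protein cytotoxicity.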

[15] = read-out: Monocyte Chemoattractant Protein-1 (MCP1), CCL2 (gene 6347); assay: BSK_LPS_MCP1: BioMAP Diversity Plus: LPS Assay for Monocyte Chemoattractant Protein-1 (MCP1) Biomarker Activity (AID 2283081); conditions: primary human HUVEC with PBMC; actives raise or lower the signal
Procedure, shortened: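 Secreted MCP-1 read by ELISA at 24 h post-dosing in an LPS-activated co-culture of endothelial cells with peripheral blood mononuclear cells. Fits run in both directions, DMSO as baseline; parallel SRB staining tracks overt cytotoxicity.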

[16] = BSK_LPS_PGE2: BioMAP Diversity Plus: LPS Assay for Prostaglandin E2 (PGE2) Biomarker Activity (AID 2283082); conditions: primary human HUVEC with PBMC; actives raise or lower the signal;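 on AC50: secreted prostaglandin E2 measured by ELISA in LPS-stimulated co-culture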
Procedure, shortened: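 HUVEC plus PBMC co-culture stimulated with LPS; secreted PGE2 quantified by ELISA 24 h after chemical dosing. Activity fitted bidirectionally against DMSO as negative control and baseline; parallel SRB total-protein staining served as cytotoxicity check.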

[17] = read-out: Macrophage colony-stimulating factor (MCSF), CSF1 (gene 1435); assay: BSK_LPS_MCSF: BioMAP Diversity Plus: LPS Assay for Macrophage colony-stimulating factor (MCSF) Biomarker Activity (AID 2283083); conditions: primary human HUVEC with PBMC; actives raise or lower the signal
Procedure, shortened: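 Bidirectional fitting against DMSO was applied to M-CSF levels read by ELISA at 24 h post-dose. The system pairs human umbilical vein endothelium with peripheral blood mononuclear cells; parallel SRB staining tracked cytotoxicity.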

[18] = read-out: Tissue Factor, F3 (gene 2152); assay: BSK_LPS_TissueFactor: BioMAP Diversity Plus: LPS Assay for Tissue Factor Biomarker Activity (AID 2283084); conditions: primary human HUVEC with PBMC; actives raise or lower the signal
Procedure, shortened: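 Compound was added to an endothelial cell/PBMC co-culture, and after 24 h tissue factor (CD142) was read by ELISA. Gain or loss of signal was fitted against a DMSO baseline, and parallel SRB staining (560 nm) tracked overt cytotoxicity.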

[19] = read-out: Tumor necrosis factor (Homo sapiens) (UniProt P01375); assay: BSK_LPS_TNFa: BioMAP Diversity Plus: LPS Assay for Tumour Necrosis Factor alpha (TNFa) Biomarker Activity (AID 2283085); conditions: primary human HUVEC with PBMC; actives raise or lower the signal
Procedure, shortened: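 Human umbilical vein endothelial cells co-cultured with PBMC were exposed to test chemical and TNFa measured by ELISA 24 h after dosing. Bidirectional curve fitting was done relative to DMSO as negative control and baseline.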

[20] = read-out: C-C motif chemokine 2 (Homo sapiens) (UniProt P13500); assay: BSK_KF3CT_MCP1: BioMAP Diversity Plus: KF3CT Assay for Monocyte Chemoattractant Protein 1 (MCP1/CCL2) Biomarker Activity (AID 2283073); conditions: primary human keratinocytes with fibroblasts; actives raise or lower the signal
Procedure, shortened: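 ELISA read-out of MCP-1, 24 h post-dose, in primary human skin keratinocytes co-cultured with fibroblasts. Parallel SRB staining monitors cytotoxicity; changes fitted both directions relative to DMSO.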

Measured: AC50

Chain of E-selectin (Homo sapiens) (P16581 whole entry, looked up): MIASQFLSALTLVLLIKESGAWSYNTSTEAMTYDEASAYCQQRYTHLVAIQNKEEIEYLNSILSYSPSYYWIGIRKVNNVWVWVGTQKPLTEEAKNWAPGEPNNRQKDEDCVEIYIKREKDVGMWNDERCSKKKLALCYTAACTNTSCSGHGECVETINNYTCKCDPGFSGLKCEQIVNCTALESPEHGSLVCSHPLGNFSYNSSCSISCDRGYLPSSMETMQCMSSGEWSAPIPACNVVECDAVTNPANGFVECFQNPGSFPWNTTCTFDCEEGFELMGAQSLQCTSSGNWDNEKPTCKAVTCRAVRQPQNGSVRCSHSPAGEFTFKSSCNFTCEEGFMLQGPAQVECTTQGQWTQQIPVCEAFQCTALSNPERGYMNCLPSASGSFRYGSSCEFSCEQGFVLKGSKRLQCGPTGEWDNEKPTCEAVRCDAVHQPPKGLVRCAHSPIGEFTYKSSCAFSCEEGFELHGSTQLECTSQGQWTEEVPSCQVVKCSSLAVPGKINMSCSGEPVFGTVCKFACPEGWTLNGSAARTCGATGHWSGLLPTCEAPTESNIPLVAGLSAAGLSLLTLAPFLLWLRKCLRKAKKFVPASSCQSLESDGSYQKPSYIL
Chain of Tumor necrosis factor (Homo sapiens) (P01375 whole entry, looked up): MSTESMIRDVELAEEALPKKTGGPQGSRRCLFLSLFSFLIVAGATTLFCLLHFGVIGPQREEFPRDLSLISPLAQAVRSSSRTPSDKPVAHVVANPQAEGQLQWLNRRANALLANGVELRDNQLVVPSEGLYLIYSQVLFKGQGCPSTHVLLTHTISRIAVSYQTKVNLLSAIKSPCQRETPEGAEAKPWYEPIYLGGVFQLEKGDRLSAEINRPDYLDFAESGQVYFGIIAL

CCC12COCN1COC2
not listed: [20]
inactive: all other assays above

C=CCc1ccc2c(c1)OCO2
not listed: [20]
inactive: all other assays above

N#CC(Br)Br
not listed: [3] | [19]
inactive: all other assays above

Brc1ccc(Oc2ccccc2)cc1
not listed: [3] | [19]
inactive: all other assays above

Cc1cccc(N)c1N
active: [2] 9.01 µM | [10] 7.51 µM | [12] 20 µM | [16] 20 µM | [17] 7.16 µM
not listed: [3] | [19]
inactive: all other assays above

Clc1ccccc1Cl
not listed: [5] | [19]
inactive: all other assays above

O=C(Oc1ccc(Br)cc1)N1CCN2CCC1CC2
not listed: [3] | [19]
inactive: all other assays above
